This is an account of results in PubChem BioAssay (NCATS).

Records with an inconclusive call do not appear. Unmarked numbers belong to inactive results. Active and inactive are the calls of the source. Calls come from the whole dose curve; as a rule, active = well fitted cell-killing curve with a large enough effect; inconclusive = small, poorly fitted or top-dose-only effect; inactive = no such curve, though single readings can be large or run the other way.

The nature of this test: qHTS of pediatric cancer cell lines to identify multiple opportunities for drug repurposing: Primary screen for OHS-50 cells (AID 1347103). Note: nearly all actives have a fitted effect of over 40% in size. The note with it: OHS-50 osteosarcoma viability, CellTiter-Glo luminescence, 48 h; series mostly up to 57.3 µM. The text has this:
Drug repurposing or repositioning has been offered as a strategy for drug development in oncology programs. This approach has special potential for childhood cancers and other rare or orphan diseases, where the expected return on new drug development has been a disincentive to pharmaceuticals.
In this project we exploit the poly-pharmacology of drugs to discover new indications via phenotypic screening of a panel of 19 well-characterized cell lines derived from solid tumors seen in children and adolescents. The goal is to identify approved drugs with previously unrecognized anticancer properties that has the potential to reveal new mechanisms and biological processes involved in carcinogenesis or drug resistance. We employed a titration-based paradigm (quantitative high-throughput screening or qHTS), where all compounds were tested at multiple concentrations for their effect on cell viability. Concentration-response curves (CRCs) were derived directly from the primary screen, and both potency and efficacy values were used to identify compounds with robust bioactivity profiles. We screened the NIH Chemical Genomics Center (NCGC) Pharmaceutical Collection (NPC) and Mechanism Interrogation Plate (MIPE) small molecule collections of approved and investigational compounds against these cell lines; and measured metabolically active cells after 48 hours of compound treatment as a proxy for cell viability.
Assay Submitter: Nathalia J. Martinez, National Center for Advancing Translational Sciences, National Institutes of Health, Rockville, MD, USA; email: natalia.martinez@nih.gov
[1] Shen, M et al. Quantitative high-throughput phenotypic screening of pediatric cancer cell lines identifies multiple opportunities for drug repurposing. Oncotarget 2017 Dec 19;9(4):4758-4772. PMID 29435139.
The cells were obtained from University of North Carolina (UNC), Pediatric Preclinical Testing Program (PPT), and Coriell Institute (CI).
qHTS cell viability assay:
Cells were assayed in growth media at a density of 500-1,000 cells/well. Five microliters of cells were dispensed into 1,536-well, white, solid-bottom, TC-treated plates (Greiner Bio One) using a multidrop dispenser and incubated at 37 degrees C, 5% CO2, under a humidified atmosphere for 5 hours. Twenty-three nanoliters of compounds and controls (neutral control DMSO or positive control bortezomib at final concentration of 2.3 µM) were subsequently transferred by Kalypsys pintool. For primary screens, the MIPE collection was tested at 11-point dilutions (final concentrations range from 0.78 nM to 46 µM) and the NPC collection at 8-point dilutions (final concentrations range from 0.59 nM to 46 µM). Compounds tested in follow-up screens were assayed at 11-point dilutions. Cells were incubated for 48 hours, followed by addition of 3 µL of CellTiter-Glo (Promega). After a 15 min incubation at room temperature, samples were analyzed for luminescence intensity using a ViewLux High-throughput CCD imager equipped with clear filters.
(Quantitative high-throughput screening tests each substance at several concentrations.)
For the compound `CC[N+](CC)(CC(=O)Nc1c(C)cccc1C)Cc1ccccc1`, the call was inactive.

Turning to `NS(=O)(=O)c1cc(-c2nn[nH]n2)c(NCc2cccs2)cc1Cl`, the result was inactive.

With `OC[C@@H](O)[C@@H](O)[C@H](O)[C@H](O)CO`, the result was inactive.

Regarding `CN[C@@H]1[C@H](O)[C@H](NC)[C@H]2O[C@@]3(O)C(=O)C[C@@H](C)O[C@H]3O[C@@H]2[C@H]1O`, the result was inactive.

Regarding `CC(C)(C)NCC(O)COc1cccc2c1CCC(=O)N2` (stereo not given), the outcome was inactive.

`Cc1cccc(Nc2ccccc2C(=O)O)c1C`: the result was inactive.

Regarding `COC(=O)c1cccnc1`, the compound was called inactive.

Consider `NS(=O)(=O)c1ccc(C(=O)O)cc1`, for which the compound was called inactive.

For `CCN(CC)CC1CCCCN1CC(=O)N1c2ccccc2C(=O)Nc2cccnc21` (stereo not given), the compound was called inactive.

As for `CC(=O)NS(=O)(=O)c1ccc(N)cc1`, the call was inactive.

On to `Cc1c(NC(C)C)c(=O)n(-c2ccccc2)n1C`, for which the result was inactive.

With `CCCCCCCCCCOc1cc2c(=O)c(C(=O)OCC)c[nH]c2cc1OCC`, the activity change, negative = cytotoxic is -4.02% [at 6.18 µM].

`O=C(O)/C=C/c1ccc(Cn2ccnc2)cc1`: the compound was called inactive.

For the compound `OCc1ccc(Cl)cc1Cl`, the compound was called inactive.

On to `CC(C)CCOC(=O)c1ccc(N(C)C)cc1`, for which the outcome was inactive.

Consider `CC(O)CCCCn1c(=O)c2c(ncn2C)n(C)c1=O` (stereo not given), for which the compound was called inactive.

Regarding `CC[C@H](C)[C@H](N)C(=O)O`, the call was inactive.

For `Cc1ccc(S(=O)(=O)NC(=O)NC2CCCCC2)cc1`, the outcome was inactive.

Regarding `O=C(O)c1ccccc1C(=O)Nc1ccc(S(=O)(=O)Nc2nccs2)cc1`, the result was inactive.

Consider `CC(N)CCCC(C)(C)O` (stereo not given), for which the compound was classed as inactive.

As to `Cc1cc(C)nc(NS(=O)(=O)c2ccc(N)cc2)n1`, the result was inactive.

On to `C/C(=C(\CCO)SS/C(CCO)=C(\C)N(C=O)Cc1cnc(C)nc1N)N(C=O)Cc1cnc(C)nc1N`, for which the call was inactive.

For `CC(C(=O)O)c1ccc2c(c1)Cc1cccnc1O2` (stereo not given), the compound was called inactive.

For `Cc1cc(C)c(NC(=O)CN(CC(=O)O)CC(=O)O)c(C)c1Br`, the compound was classed as inactive.

As for `O=C(O)c1ccccc1OP(=O)(O)O`, the compound was called inactive.

`COc1cc(C(=O)NCCCCCC(=O)O)cc(OC)c1OC`: the outcome was inactive.

In the case of `CCOC(=O)[C@H](CCc1ccccc1)N[C@@H](C)C(=O)N1Cc2cc(OC)c(OC)cc2C[C@H]1C(=O)O`, the outcome was inactive.

Take `CCCCCCCCCCCCCCCCN`: the result was inactive.

As to `CN[C@@H]1[C@@H](O)[C@@H](O[C@@H]2[C@H](O)[C@H](O[C@H]3OC(CN)=CC[C@H]3N)[C@@H](N)C[C@H]2N)OCC1(C)O` (stereo not given in full), the outcome was inactive.

With `CCOC(N)=O`, the call was inactive.

For the compound `Cc1cccc(C(=O)O)c1O`, the compound was classed as inactive.

Consider `C/C=C/C(=O)N(CC)c1ccccc1C`, for which the compound was called inactive.

`O=C(O)C(S)C(S)C(=O)O` (stereo not given): the compound was called inactive.

`FC(F)(F)C(Cl)Br` (stereo not given): the outcome was inactive.

Regarding `CNc1c2c(nn1C)CCCC2`, the compound was called inactive.

In the case of `CC(=O)OC[C@H]1O[C@@](COC(C)=O)(O[C@H]2O[C@H](COC(C)=O)[C@@H](OC(C)=O)[C@H](OC(C)=O)[C@H]2OC(C)=O)[C@@H](OC(C)=O)[C@@H]1OC(C)=O`, the compound was called inactive.

For the compound `CCOc1cc(NC(C)=O)ccc1C(=O)OC`, the call was inactive.

Regarding `O=C(OOC(=O)c1ccccc1)c1ccccc1`, the outcome was inactive.

Regarding `O=c1[nH]c(=O)n([C@H]2C[C@H](O)[C@@H](CO)O2)cc1I`, the compound was classed as inactive.

With `O=C(O)Cc1cn(-c2ccccc2)nc1-c1ccc(Cl)cc1`, the result was inactive.
